± gives the uncertainty stated by the source.
These compounds were tested on Candida albicans SNY425 biofilm (assay: biofilm OD600 with compound plus antifungal (OD600 (absorbance)); higher = more biofilm remaining). Settings: assay detail: disruption of 24-h mature biofilm (compound + antifungal for a second 24 h).

Compound	biofilm OD600
CCC(C)[C@H](NS(=O)(=O)c1cccc2ccccc12)C(=O)N[C@H](C=O)Cc1c[nH]c2ccccc12 (stereo partly specified) + C[C@@H]1[C@H](O)[C@@H](C)/C=C/C=C/C=C/C=C/C=C/C=C/C=C/[C@H](O[C@@H]2O[C@H](C)[C@@H](O)[C@H](N)[C@@H]2O)C[C@@H]2O[C@](O)(C[C@@H](O)C[C@@H](O)[C@H](O)CC[C@@H](O)C[C@@H](O)CC(=O)O[C@H]1C)C[C@H](O)[C@H]2C(=O)O [amphotericin B] (first compound 12.5 µM)	0.27 ± 0.0099
CCCCCCCCCC(=O)N[C@@H](CCCN=C(N)N)C(=O)N[C@H](C(=O)N[C@@H](CCCCN)C(=O)N[C@@H](CCCN=C(N)N)C(=O)CCl)C(C)C + CC[C@H](C)C[C@H](C)CCCCCCCCC(=O)N[C@H]1C[C@@H](O)[C@@H](NCCN)NC(=O)[C@@H]2[C@@H](O)CCN2C(=O)[C@H]([C@H](O)CCN)NC(=O)[C@H]([C@H](O)[C@@H](O)c2ccc(O)cc2)NC(=O)[C@@H]2C[C@@H](O)CN2C(=O)[C@H]([C@@H](C)O)NC1=O [caspofungin] (first compound 4 µM)	0.18 ± 0.013
CC(C)(C)NC(=O)[C@@H]1C[C@@H]2CCCC[C@@H]2CN1C[C@@H](O)[C@H](Cc1ccccc1)NC(=O)[C@H](CC(N)=O)NC(=O)c1ccc2ccccc2n1 [saquinavir] + OC(Cn1cncn1)(Cn1cncn1)c1ccc(F)cc1F [fluconazole] (first compound 12.5 µM)	0.255 ± 0.0074
CC1(C)C[C@@H]1C(=O)N/C(=C\CCCCSC[C@H](N)C(=O)O)C(=O)O [Cilastatin] + OC(Cn1cncn1)(Cn1cncn1)c1ccc(F)cc1F [fluconazole] (first compound 12.5 µM)	0.271 ± 0.011
CCCCCCCCCC(=O)N[C@@H](CCCN=C(N)N)C(=O)N[C@H](C(=O)N[C@@H](CCCCN)C(=O)N[C@@H](CCCN=C(N)N)C(=O)CCl)C(C)C + OC(Cn1cncn1)(Cn1cncn1)c1ccc(F)cc1F [fluconazole] (first compound 4 µM)	0.267 ± 0.0072
CSCCC(C=O)NC(=O)C(CC(C)C)NC(=O)[C@H](CC(C)C)NC(C)=O (stereo partly specified) [Calpain Inhibitor II (ALLM)] + CC[C@H](C)C[C@H](C)CCCCCCCCC(=O)N[C@H]1C[C@@H](O)[C@@H](NCCN)NC(=O)[C@@H]2[C@@H](O)CCN2C(=O)[C@H]([C@H](O)CCN)NC(=O)[C@H]([C@H](O)[C@@H](O)c2ccc(O)cc2)NC(=O)[C@@H]2C[C@@H](O)CN2C(=O)[C@H]([C@@H](C)O)NC1=O [caspofungin] (first compound 12.5 µM)	0.249 ± 0.0042
CCC[C@@]1(CCc2ccccc2)CC(O)=C([C@H](CC)c2cccc(NS(=O)(=O)c3ccc(C(F)(F)F)cn3)c2)C(=O)O1 [tipranavir] + C[C@@H]1[C@H](O)[C@@H](C)/C=C/C=C/C=C/C=C/C=C/C=C/C=C/[C@H](O[C@@H]2O[C@H](C)[C@@H](O)[C@H](N)[C@@H]2O)C[C@@H]2O[C@](O)(C[C@@H](O)C[C@@H](O)[C@H](O)CC[C@@H](O)C[C@@H](O)CC(=O)O[C@H]1C)C[C@H](O)[C@H]2C(=O)O [amphotericin B] (first compound 12.5 µM)	0.264 ± 0.0073
NCCCC[C@H](N[C@@H](CCc1ccccc1)C(=O)O)C(=O)N1CCC[C@H]1C(=O)O [Lisinopril] + CC[C@H](C)C[C@H](C)CCCCCCCCC(=O)N[C@H]1C[C@@H](O)[C@@H](NCCN)NC(=O)[C@@H]2[C@@H](O)CCN2C(=O)[C@H]([C@H](O)CCN)NC(=O)[C@H]([C@H](O)[C@@H](O)c2ccc(O)cc2)NC(=O)[C@@H]2C[C@@H](O)CN2C(=O)[C@H]([C@@H](C)O)NC1=O [caspofungin] (first compound 12.5 µM)	0.258 ± 0.011
COC(=O)C[C@H](NC(=O)[C@H](C)NC(=O)[C@@H](NC(=O)OCc1ccccc1)C(C)C)C(=O)CF + OC(Cn1cncn1)(Cn1cncn1)c1ccc(F)cc1F [fluconazole] (first compound 12.5 µM)	0.283 ± 0.0098
C[C@]1(Cn2ccnn2)[C@H](C(=O)O)N2C(=O)C[C@H]2S1(=O)=O [Tazobactam] + CC[C@H](C)C[C@H](C)CCCCCCCCC(=O)N[C@H]1C[C@@H](O)[C@@H](NCCN)NC(=O)[C@@H]2[C@@H](O)CCN2C(=O)[C@H]([C@H](O)CCN)NC(=O)[C@H]([C@H](O)[C@@H](O)c2ccc(O)cc2)NC(=O)[C@@H]2C[C@@H](O)CN2C(=O)[C@H]([C@@H](C)O)NC1=O [caspofungin] (first compound 12.5 µM)	0.275 ± 0.014
CC(C)C[C@H](NC(=O)N[C@H](C(=O)N[C@@H](CCC(N)=O)C(=O)N[C@@H](C)C=O)[C@@H]1CCNC(=N)N1)C(=O)O [Elastatinal] + CC[C@H](C)C[C@H](C)CCCCCCCCC(=O)N[C@H]1C[C@@H](O)[C@@H](NCCN)NC(=O)[C@@H]2[C@@H](O)CCN2C(=O)[C@H]([C@H](O)CCN)NC(=O)[C@H]([C@H](O)[C@@H](O)c2ccc(O)cc2)NC(=O)[C@@H]2C[C@@H](O)CN2C(=O)[C@H]([C@@H](C)O)NC1=O [caspofungin] (first compound 12.5 µM)	0.263 ± 0.0069
CSCCC(C=O)NC(=O)C(CC(C)C)NC(=O)[C@H](CC(C)C)NC(C)=O (stereo partly specified) [Calpain Inhibitor II (ALLM)] + OC(Cn1cncn1)(Cn1cncn1)c1ccc(F)cc1F [fluconazole] (first compound 12.5 µM)	0.239 ± 0.0058
COC(=O)N[C@H](C(=O)N[C@@H](Cc1ccccc1)[C@@H](O)CN(Cc1ccc(-c2ccccn2)cc1)NC(=O)[C@@H](NC(=O)OC)C(C)(C)C)C(C)(C)C [atazanavir] + CC[C@H](C)C[C@H](C)CCCCCCCCC(=O)N[C@H]1C[C@@H](O)[C@@H](NCCN)NC(=O)[C@@H]2[C@@H](O)CCN2C(=O)[C@H]([C@H](O)CCN)NC(=O)[C@H]([C@H](O)[C@@H](O)c2ccc(O)cc2)NC(=O)[C@@H]2C[C@@H](O)CN2C(=O)[C@H]([C@@H](C)O)NC1=O [caspofungin] (first compound 12.5 µM)	0.203 ± 0.0059
NCC1CCC(C(=O)N[C@@H](Cc2ccccc2)C(=O)Nc2ccc(CC(=O)O)cc2)CC1 (stereo partly specified) + C[C@@H]1[C@H](O)[C@@H](C)/C=C/C=C/C=C/C=C/C=C/C=C/C=C/[C@H](O[C@@H]2O[C@H](C)[C@@H](O)[C@H](N)[C@@H]2O)C[C@@H]2O[C@](O)(C[C@@H](O)C[C@@H](O)[C@H](O)CC[C@@H](O)C[C@@H](O)CC(=O)O[C@H]1C)C[C@H](O)[C@H]2C(=O)O [amphotericin B] (first compound 12.5 µM)	0.271 ± 0.0064
COC(=O)C[C@H](NC(=O)[C@H](C)NC(=O)[C@@H](NC(=O)OCc1ccccc1)C(C)C)C(=O)CF + CC[C@H](C)C[C@H](C)CCCCCCCCC(=O)N[C@H]1C[C@@H](O)[C@@H](NCCN)NC(=O)[C@@H]2[C@@H](O)CCN2C(=O)[C@H]([C@H](O)CCN)NC(=O)[C@H]([C@H](O)[C@@H](O)c2ccc(O)cc2)NC(=O)[C@@H]2C[C@@H](O)CN2C(=O)[C@H]([C@@H](C)O)NC1=O [caspofungin] (first compound 12.5 µM)	0.296 ± 0.011
C[C@H](NC(=O)[C@@H]1CCCN1C(=O)[C@@H]1CCCN1C(=O)[C@@H](O)[C@H](N)Cc1ccccc1)C(N)=O [Apstatin] + C[C@@H]1[C@H](O)[C@@H](C)/C=C/C=C/C=C/C=C/C=C/C=C/C=C/[C@H](O[C@@H]2O[C@H](C)[C@@H](O)[C@H](N)[C@@H]2O)C[C@@H]2O[C@](O)(C[C@@H](O)C[C@@H](O)[C@H](O)CC[C@@H](O)C[C@@H](O)CC(=O)O[C@H]1C)C[C@H](O)[C@H]2C(=O)O [amphotericin B] (first compound 12.5 µM)	0.294 ± 0.0093
CC(C)CCNC(=O)[C@H](CC(C)C)NC(=O)[C@H]1O[C@@H]1C(=O)O + C[C@@H]1[C@H](O)[C@@H](C)/C=C/C=C/C=C/C=C/C=C/C=C/C=C/[C@H](O[C@@H]2O[C@H](C)[C@@H](O)[C@H](N)[C@@H]2O)C[C@@H]2O[C@](O)(C[C@@H](O)C[C@@H](O)[C@H](O)CC[C@@H](O)C[C@@H](O)CC(=O)O[C@H]1C)C[C@H](O)[C@H]2C(=O)O [amphotericin B] (first compound 12.5 µM)	0.27 ± 0.0079
C[C@H](CS)C(=O)N1CCC[C@H]1C(=O)O [Captopril] + OC(Cn1cncn1)(Cn1cncn1)c1ccc(F)cc1F [fluconazole] (first compound 12.5 µM)	0.281 ± 0.0069
O=C1Nc2ccc([N+](=O)[O-])cc2C1=O [5-Nitroisatin] + OC(Cn1cncn1)(Cn1cncn1)c1ccc(F)cc1F [fluconazole] (first compound 12.5 µM)	0.249 ± 0.0083
Nc1ccc(CC(CC(=O)O)C(=O)O)cc1 [4-Amino-D, L-benzylsuccinic acid] + C[C@@H]1[C@H](O)[C@@H](C)/C=C/C=C/C=C/C=C/C=C/C=C/C=C/[C@H](O[C@@H]2O[C@H](C)[C@@H](O)[C@H](N)[C@@H]2O)C[C@@H]2O[C@](O)(C[C@@H](O)C[C@@H](O)[C@H](O)CC[C@@H](O)C[C@@H](O)CC(=O)O[C@H]1C)C[C@H](O)[C@H]2C(=O)O [amphotericin B] (first compound 12.5 µM)	0.293 ± 0.0096
O=C(O[C@@H]1Cc2c(O)cc(O)cc2O[C@@H]1c1cc(O)c(O)c(O)c1)c1cc(O)c(O)c(O)c1 [Epigallocatechin gallate] + CC[C@H](C)C[C@H](C)CCCCCCCCC(=O)N[C@H]1C[C@@H](O)[C@@H](NCCN)NC(=O)[C@@H]2[C@@H](O)CCN2C(=O)[C@H]([C@H](O)CCN)NC(=O)[C@H]([C@H](O)[C@@H](O)c2ccc(O)cc2)NC(=O)[C@@H]2C[C@@H](O)CN2C(=O)[C@H]([C@@H](C)O)NC1=O [caspofungin] (first compound 12.5 µM)	0.264 ± 0.016
